IDE exosite FP – insulin-degrading enzyme (human) exo-site inhibition | z-score at 20 µM | 17,000 tested, 6.3% active | P14735 | purified IDE, FL-6b probe fluorescence polarization; hits give low values;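 active = z-score of -3 or lower, meaning strong loss of probe binding signal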;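 note: His-tagged human IDE residues 42-1019 made in E. coli with 30 nM FL-6b probe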
* hit, by the source's call. Shown is part of a subset that was picked to be rich in hits.

What do the screens show for `Cc1cccc(S(=O)(=O)N2[C@@H]3CNC[C@H]2C3c2ccc(-c3ccccc3C)cc2)c1` (stereo partly drawn)?
IDE exosite FP: -4*

What do the screens show for `COc1cccc(S(=O)(=O)N2CCCCN3[C@H](CO)[C@H](c4ccc(C5=CCCCC5)cc4)[C@@H]3C2)c1`?
IDE exosite FP: 2.8

Results for C[C@@H]1CN([C@H](C)CO)C(=O)c2ccccc2-c2ccccc2CO[C@@H]1CN(C)C(=O)Nc1ccc(-c2ccccc2)cc1 ?
IDE exosite FP: -0.98

Results for COc1ccccc1NC(=O)N1CC(=O)N2[C@H](CO)[C@@H](c3ccc(C#Cc4ccccc4)cc3)[C@H]2C1 ?
IDE exosite FP: -1.8

What do the screens show for `Cc1ccccc1-c1ccc([C@@H]2[C@@H](CO)N3C(=O)CN(C(=O)c4ccncc4)C[C@@H]23)cc1`?
IDE exosite FP: -3.5*

How did OC[C@@H]1[C@H](c2ccc(-c3ccccc3)cc2)[C@H]2CN(CCC(F)(F)F)CCCCN12 do in these assays?
IDE exosite FP: 2.4

Results for O=C(CN1CCOCC1)N1CCCCN2[C@H](CO)[C@@H](c3ccc(/C=C/c4ccccc4)cc3)[C@H]2C1 ?
IDE exosite FP: -9.3*

Results for COc1ccc2c3c([nH]c2c1)[C@@H](CO)NCC31CN(C(=O)Nc2ccc3c(c2)OCO3)C1 ?
IDE exosite FP: -0.42

How did C[C@H](O)C#Cc1ccc([C@@H]2[C@H]3CN(S(=O)(=O)Cc4ccccc4)CCCCN3[C@H]2CO)cc1 do in these assays?
IDE exosite FP: -0.67

How did COc1ccc2c3c(n(C)c2c1)[C@H](CO)N(C)CC31CCN(C(=O)c2ccc3c(c2)OCO3)CC1 do in these assays?
IDE exosite FP: 0.21

Results for Cc1noc(C)c1S(=O)(=O)N(C)C[C@@H]1Oc2c(NC(=O)c3ccc(-c4nccs4)cc3)cccc2C(=O)N([C@@H](C)CO)C[C@H]1C ?
IDE exosite FP: 1.2

Results for CC=Cc1ccc2n(c1=O)C[C@@H]1[C@@H](CO)[C@H](C(=O)N(C)C)N(C(=O)CC)[C@H]21 (mixture of isomers) ?
IDE exosite FP: 1.1

How did O=C(N[C@H]1CC[C@H](CC(=O)N2CCOCC2)O[C@@H]1CO)c1cccc(F)c1 do in these assays?
IDE exosite FP: -0.96

How did COc1ccc(-c2ccc([C@H]3[C@@H](CO)N4C(=O)CN(C(=O)C5CCC5)C[C@@H]34)cc2)cc1 do in these assays?
IDE exosite FP: 1.7

Results for COc1cccc(-c2ccc([C@@H]3[C@@H](CO)N4CCCCN(C(=O)c5ccc6c(c5)OCO6)C[C@@H]34)cc2)c1 ?
IDE exosite FP: 0.95

Results for COc1ccc2c3c([nH]c2c1)[C@H](CO)N(Cc1ccc(F)cc1)CC31CN(C)C1 ?
IDE exosite FP: -1.1

How did CC(C)C#Cc1ccc([C@@H]2[C@@H](CO)N3C(=O)CN(C(=O)Cc4cccnc4)C[C@H]23)cc1 do in these assays?
IDE exosite FP: 4.9

What do the screens show for `C[C@H]1CN([C@@H](C)CO)C(=O)c2ccccc2-c2ccccc2CO[C@@H]1CN(C)S(=O)(=O)c1cccs1`?
IDE exosite FP: -0.21

What do the screens show for `O=C(c1cccnc1)N1CC(=O)N2[C@H](C1)[C@@H](c1ccc(-c3ccccc3F)cc1)[C@@H]2CO`?
IDE exosite FP: -2.7

Results for CC(=O)N1[C@H](CO)[C@H](c2ccccc2)[C@@H]1CNC(=O)CN1CCOCC1 ?
IDE exosite FP: -0.23

What do the screens show for `CO[C@@H]1CN(C)C(=O)c2cc(NC(C)=O)ccc2OC[C@H](C)N(C(=O)Cc2ccccn2)C[C@H]1C`?
IDE exosite FP: 1.3

What do the screens show for `O=C(Nc1cc(F)ccc1F)N1CCCCN2[C@@H](CO)[C@@H](c3ccc(-c4ccncc4)cc3)[C@@H]2C1`?
IDE exosite FP: 4.4

Results for CCCNC(=O)N1CC(=O)N2[C@H](CO)[C@@H](c3ccc(C#Cc4cccc(OC)c4)cc3)[C@H]2C1 ?
IDE exosite FP: 0.01

How did COc1cccc(-c2ccc([C@H]3[C@@H](CO)N4C(=O)CN(C(=O)C5CCCCC5)C[C@@H]34)cc2)c1 do in these assays?
IDE exosite FP: -6.3*

Results for CN1CCCCN2[C@@H](CO)[C@H](c3ccc(C#Cc4ccccc4F)cc3)[C@@H]2C1 ?
IDE exosite FP: -4.4*

How did O=S(=O)(c1ccccc1F)N1CCCCN2[C@@H](CO)[C@@H](c3ccc(-c4cncnc4)cc3)[C@@H]2C1 do in these assays?
IDE exosite FP: 0.32

How did Cc1ccccc1-c1ccc([C@H]2[C@H]3CN(S(C)(=O)=O)CCCCN3[C@H]2CO)cc1 do in these assays?
IDE exosite FP: -0.86

What do the screens show for `Cc1ccc(S(=O)(=O)N[C@@H]2C=C[C@H](CC(=O)NCc3ccc(Cl)c(Cl)c3)O[C@H]2CO)cc1`?
IDE exosite FP: -0.46

How did CN(C)C(=O)c1cc2c(c(-c3cccc(C4=CCCCC4)c3)n1)[C@H](CCO)N(S(C)(=O)=O)C2 do in these assays?
IDE exosite FP: 1.2

How did O=C(C[C@H]1C[C@@H]2c3cc(NC(=O)c4ccc5c(c4)OCO5)ccc3O[C@@H]2[C@H](CO)O1)NCCN1CCCCC1 do in these assays?
IDE exosite FP: -1.1

What do the screens show for `COc1cccc(NC(=O)N2CC(=O)N3[C@H](C2)[C@H](c2ccc(C4=CCCCC4)cc2)[C@@H]3CO)c1`?
IDE exosite FP: -0.86

Results for CS(=O)(=O)N1CC(=O)N2[C@H](CO)[C@@H](c3ccc(Br)cc3)[C@@H]2C1 ?
IDE exosite FP: 0.83

Results for CO[C@@H]1CC[C@H]2CCOc3ccc(C#N)cc3C(=O)N(C)C[C@H](c3ccccc3)CC(=O)N(C)C[C@H]1O2 ?
IDE exosite FP: 0.51

Screening data deposited in PubChem by Broad Institute.
